About 83,000 compounds went through this panel and 20% of them were active in at least one assay; those are over-represented in the sample as a whole.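 Single-concentration screen, 48 h exposure, 96-well plates. Endpoint: percent growth. Below 10 = active.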 Unmarked numbers belong to inactive results. Activity calls are given as the source filed them.

Experimental findings from PubChem BioAssay (NCI) are described below.

Among the test systems are T-47D breast; BT-549 breast; MCF7 breast; HCT-116 colon; HCC-2998 colon; KM12 colon; SW-620 colon; MDA-MB-435 melanoma.
Holding throughout (assay): NCI-60 one-dose screen, 48 h (100 = growth as untreated, 0 = no growth, -100 = all killed)
Conditions in all cases: 10 µM unless noted

For `CC1=C(C)C(=O)C(Nc2cccc(C(=O)OC(C)(C)C)c2)=CC1=O`, the growth was 65% with T-47D breast; 82.6% in the test on BT-549 breast; 46% with MCF7 breast; 75.2% in the test with HCT-116 colon; 103% with HCC-2998 colon; 88.7% in the test with KM12 colon.

As for `Cc1ccc2c(n1)C(=O)C(Cl)=C(Nc1ccc(C(C)C)cc1)C2=O`, the growth with T-47D breast was -47% (active); in the test on BT-549 breast, 91.9%; in the test on SW-620 colon it was -22.8% (active); in the test with MCF7 breast it was -56.3% (active); with HCT-116 colon, -70.8% (active); in the test with HCC-2998 colon, 3.71% (active). In addition, the growth with KM12 colon is 57.8%.

With `CCC(=C(c1ccc(OCCN(C)C)cc1)c1ccc(OCCN(C)C)cc1)c1ccc(Cl)cc1`, the growth was -56% (active) with T-47D breast; -88.6% (active) in the test with MDA-MB-435 melanoma; -72.4% (active) with SW-620 colon; -72.8% (active) in the test with MCF7 breast; -67.7% (active) in the test on HCT-116 colon; -72.4% (active) with HCC-2998 colon. Further, the growth in the test on KM12 colon was -49.1% (active).

`Oc1ccc(-c2nc3ccc(/C(=N\N=C\c4ccc(Cl)cc4)c4ccccc4)cc3[nH]2)cc1`: the growth with T-47D breast was 79.9%; in the test on BT-549 breast it was 94.3%; in the test with MCF7 breast, 53.1%; in the test on HCT-116 colon, 82.6%; in the test with HCC-2998 colon it was 91.9%; in the test with KM12 colon, 74%.

`CN(C)S(=O)(=O)c1ccc(-c2nc(C(Cl)Cl)nc3cc(-c4ccc(F)cc4)nn23)cc1`: the growth in the test on T-47D breast is 38%; with MDA-MB-435 melanoma it was 6.53% (active); in the test on SW-620 colon, 4.42% (active); with MCF7 breast it was 15%; in the test with HCT-116 colon, -0.738% (active); in the test on HCC-2998 colon it was 8.78% (active). The growth in the test on KM12 colon was 7.53% (active).

Consider `CCOC(=O)c1ccc(NC2=CC(=O)C(C)=C(C)C2=O)cc1`, for which the growth in the test on T-47D breast is 43.2%; in the test on BT-549 breast, 91.1%; in the test with SW-620 colon, 101%; in the test on MCF7 breast it was 62.7%; with HCT-116 colon, 56.5%; in the test with HCC-2998 colon, 101%. Besides, in the test with KM12 colon, the growth was 46.1%.

Regarding `CCn1c2ccc(/C=N/N(C)S(=O)(=O)CCN(C)C)cc2c2cc(/C=N/N(C)S(=O)(=O)CCN(C)C)ccc21`, the growth is 88.6% with T-47D breast; 72.4% in the test on BT-549 breast; 30.6% in the test with SW-620 colon; 22.1% in the test on MCF7 breast; 14.3% in the test on HCT-116 colon; 63.4% with HCC-2998 colon. In addition, the growth with KM12 colon is 81.4%.

On to `Cc1ccc(C(=O)Nc2ccc(CNCCN3CCNCC3)c(C(F)(F)F)c2)cc1C#Cc1cnc2cccnn12`, for which the growth was 3.12% (active) in the test on T-47D breast; -76.2% (active) with MDA-MB-435 melanoma; -11.1% (active) with SW-620 colon; -82.9% (active) in the test with MCF7 breast; -58.5% (active) in the test with HCT-116 colon; 3.91% (active) with HCC-2998 colon. Also, the growth in the test with KM12 colon was -45.6% (active).

As to `O=C(CSc1cc[n+](CCCCO)c2ccccc12)n1ccc2ccccc21`, the growth in the test with T-47D breast was 96.6%; with MDA-MB-435 melanoma, 107%; with SW-620 colon, 99%; in the test on MCF7 breast it was 94.6%; in the test with HCT-116 colon, 99.6%; in the test with HCC-2998 colon it was 113%. Also, in the test with KM12 colon, the growth is 96.9%.

On to `CCCC[n+]1ccc(SCC(=O)n2ccc3ccccc32)c2ccccc21`, for which the growth is 73.3% with T-47D breast; 101% in the test with MDA-MB-435 melanoma; 102% in the test on SW-620 colon; 83% in the test on MCF7 breast; 93.1% in the test with HCT-116 colon; 109% with HCC-2998 colon. In addition, the growth in the test on KM12 colon is 92.5%.

`CN(C)S(=O)(=O)c1ccc(-c2nc(C(Cl)Cl)nc3cc(-c4ccccc4)nn23)cc1`: the growth is 89.5% in the test with T-47D breast; 81.6% with MDA-MB-435 melanoma; 49.6% in the test with SW-620 colon; 72% with MCF7 breast; 72.3% in the test on HCT-116 colon; 100% in the test with HCC-2998 colon. In the test on KM12 colon, the growth was 74%.

Regarding `O=C(CSc1nnc(-c2ccc(Cl)cc2)n1-c1ccccc1)Nc1cccc(F)c1`, the growth was 3.95% (active) in the test with T-47D breast; 50.4% with BT-549 breast; 30.9% in the test on SW-620 colon; 39% with MCF7 breast; -13.8% (active) in the test with HCT-116 colon; 59.7% with HCC-2998 colon. Further, the growth in the test with KM12 colon is 53.3%.

Consider `CCC(=C(c1ccc(OCCN2CCCCCC2)cc1)c1ccc(OCCN2CCCCCC2)cc1)c1ccc(Cl)cc1`, for which the growth was 27.1% in the test on T-47D breast; 86.2% in the test on BT-549 breast; -49.2% (active) in the test with SW-620 colon; -63.7% (active) with MCF7 breast; -88.9% (active) in the test on HCT-116 colon; -86% (active) in the test on HCC-2998 colon. For the same compound, the growth with KM12 colon was 4.43% (active).

As to `NC1=NC2(CCCC2)N(c2ccc(S(=O)(=O)Nc3nccs3)cc2)C(N)=N1`, the growth was 103% in the test on T-47D breast; 102% in the test with BT-549 breast; 105% in the test on SW-620 colon; 97.6% in the test on MCF7 breast; 109% in the test on HCT-116 colon; 109% with HCC-2998 colon. The growth with KM12 colon was 101%.

Consider `CCN(CC)CCOc1ccc(C(=C(C)Cc2ccc(OC)cc2)c2ccc(OCCN(CC)CC)cc2)cc1`, for which the growth in the test with T-47D breast is 64.2%; with MDA-MB-435 melanoma, -66.1% (active); in the test with SW-620 colon it was -6.4% (active); with MCF7 breast, -33.8% (active); in the test with HCT-116 colon it was 16.3%; in the test on HCC-2998 colon, 44.8%. In addition, the growth with KM12 colon was 48.6%.

Take `NC(=O)c1c(NC(=O)c2ccc(C(F)(F)F)cc2)sc2c1CCC(=O)C2`: the growth in the test on T-47D breast is -28.9% (active); in the test with MDA-MB-435 melanoma it was -8.14% (active); with SW-620 colon it was -17.5% (active); in the test on MCF7 breast it was 5.66% (active); with HCT-116 colon, 3.88% (active); with HCC-2998 colon, 32.3%.

With `CC1(C)CC[C@]2(C(=O)NCCCCCCN(CCCN)CCCN)CC[C@]3(C)C(=CC[C@@H]4[C@@]5(C)CC[C@H](O)C(C)(C)[C@@H]5CC[C@]43C)[C@@H]2C1`, the growth in the test on T-47D breast was 98.6%; in the test on BT-549 breast, 102%; with SW-620 colon it was 107%; with MCF7 breast, 93.4%; in the test with HCT-116 colon, 99.2%; with HCC-2998 colon, 103%. Moreover, the growth with KM12 colon was 102%.

As for `COc1ccc(C2c3[nH]c4ccc(Cl)cc4c3CCN2c2oc(CO)nc2C#N)cc1` (stereo unspecified), the growth in the test on T-47D breast was 43.1%; in the test with MDA-MB-435 melanoma, 15.2%; with MCF7 breast, 32%; in the test on HCT-116 colon, 32.1%; in the test with HCC-2998 colon, 57%; in the test on KM12 colon it was 23.4%.

In the case of `C[C@H]1OCC2(CCN(c3cnc(C(=O)Nc4cc(F)cc5cccnc45)cn3)CC2)[C@H]1N`, the growth was 35.3% in the test with T-47D breast; 91.5% in the test on BT-549 breast; 4.8% (active) in the test with SW-620 colon; 1.15% (active) in the test on MCF7 breast; 13.9% with HCT-116 colon; 78.3% with HCC-2998 colon. Besides, the growth in the test on KM12 colon was 82.5%.

Consider `Cc1ccc(S(=O)(=O)NCCCNc2nc(Nc3ccc(N4CCN(C)CC4)cc3)nc3ccsc23)cc1`, for which the growth in the test with T-47D breast was 17.2%; with BT-549 breast it was -1% (active); in the test with SW-620 colon, 20.5%; in the test with MCF7 breast, 19%; with HCT-116 colon it was 5.69% (active); in the test on HCC-2998 colon, 27.3%. Besides, the growth in the test on KM12 colon is 35.8%.
